# Sampled rows, rich in hits. Any-hit rate of the full collection: about 10%.
# HEK cytotox: kills HEK 293 cells; HEK 293 viability, ATP luminescence (CellTiter-Glo), 48-72 h; Potency, µM (doses to about 115 µM), most hits filed as inhibitors; 6.6% of 94,000 active; further: nearly all actives have a fitted effect of over 60% in size
#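 qHTS cytotoxicity; HEK 293, 250 cells/well; compound pinned; 48 or 72 hr, 37 degree Celsius, 5% CO2, 95% humidity; CellTiter-Glo, 10 min RT; luminescence (ATP).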
# FLuc inh: blocks purified firefly luciferase enzyme activity | AID 1347043 | 2.5% of 76,000 active | P08659 | purified P. pyralis luciferase, luminescence, biochemical | Potency, µM (highest dose often 115 µM), usual class: inhibitors; further: nearly all actives have a fitted effect of over 65% in size
#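 Biochemical qHTS: compound (6-point titration) added to 10uM D-luciferin plus 10uM ATP in Tris acetate pH 7.5 buffer with Mg, Tween-20 and BSA, then purified enzyme at 10nM; light output imaged.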
# GPT2 inh: GPT2 alanine aminotransferase inhibition; Q8TD30; Recombinant GPT2, coupled pyruvate oxidase/HRP Amplex Red fluorescence; Potency, µM (doses to about 57.7 µM), actives largely listed as inhibitors; 0.25% of 100,000 active; AID 1671188; further: nearly all actives have a fitted effect of over 60% in size
#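 Recombinant GPT2 (10ng/uL) with 250uM a-KG and 2mM L-alanine, 30 min at room temperature, in HEPES pH 7.5 buffer. Pyruvate detected by pyruvate oxidase/HRP/Amplex Red fluorescence after 30 min in the dark; AOA (50uM) as positive control.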
# 3T3 cytotox: NIH 3T3 cell cytotoxicity; AID 1345082; 4.3% of 94,000 active; Potency, µM (top dose mostly 96.7 µM), usual class: inhibitors; NIH 3T3 viability, CellTiter-Glo ATP luminescence, 48-72 h; further: nearly all actives have a fitted effect of over 55% in size
#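 Cytotoxicity is measured as loss of cellular ATP: NIH 3T3 cells (400/well) are exposed to compound for 48 or 72 hr at 37 °C, then CellTiter-Glo luminescence is imaged after 10 min at room temperature.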
# hNpr1 antagonist: human Npr1 receptor antagonism; HEK293 hNpr1 GloSensor cGMP, ANP-stimulated luminescence; P16066; Potency, µM (top dose mostly 46.3 µM), hits mostly inhibitors; AID 1347048; 1.6% of 76,000 active; calls by dose curve; further: nearly all actives have a fitted effect of over 60% in size
#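 HEK293 cells stably expressing human Npr1 and cGMP GloSensor pGS-40F, loaded 2 h with 2% GloSensor reagent, given compound 30 min at room temperature. Luminescence read before and 20 min after 0.1 nM hNppA.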
# Npr1 antag conf: hNpr1 antagonism, confirmation assay; Potency, µM (doses to about 57.6 µM), actives largely listed as inhibitors; HEK293 hNpr1 cGMP GloSensor luminescence, ANP-stimulated; 76% of 1,400 active; shares compounds with hNpr1 antagonist; calls by dose curve; further: nearly all actives have a fitted effect of over 70% in size
# Npr2 selectivity: selectivity test of Npr1 antagonists against human Npr2. Potency, µM (series often up to 57.6 µM), most hits filed as inhibitors. HEK293 hNpr2 GloSensor cGMP luminescence, CNP-stimulated. shares compounds with hNpr1 antagonist. 67% of 1,400 active. AID 1347046; calls by dose curve; further: nearly all actives have a fitted effect of over 70% in size
# FLuc inh counter: inhibits firefly luciferase, false Npr1 antagonist flag. AID 1347047. 0.7% of 1,400 active. shares compounds with hNpr1 antagonist. purified FLuc enzyme, luminescence, Km substrate. Potency, µM (highest dose often 57.6 µM), actives largely listed as inhibitors
# GloSensor cGMP: counter-screen for Npr1 antagonists: GloSensor control cell line | Potency, µM (series often up to 57.6 µM), hits mostly inhibitors | HEK293 GloSensor cGMP, SNP-stimulated, luminescence | 69% of 1,400 active | shares compounds with hNpr1 antagonist; calls by dose curve; further: nearly all actives have a fitted effect of over 70% in size
# A number is an active result; - = inactive; ? = inconclusive; . = not tested or not shown. Unless noted, the call rests on the fitted dose curve; in most records, active means well fitted curve in the direction sought with a large enough effect; inconclusive means small, poorly fitted or top-dose-only effect, or another doubt; inactive means no such curve, though single readings can be large; an effect the other way counts as inactive or inconclusive.
SMILES,HEK cytotox,FLuc inh,GPT2 inh,3T3 cytotox,hNpr1 antagonist,Npr1 antag conf,Npr2 selectivity,FLuc inh counter,GloSensor cGMP
c1ccc(-c2nc3ncccc3[nH]2)nc1,?,-,-,?,-,.,.,.,.
O=C(Nc1ccccc1C(=O)Nc1ccc(CCO)cc1)c1ccc([N+](=O)[O-])cc1,.,.,-,.,.,.,.,.,.
CC(=O)NC1(C)CCCN(c2ccc(Oc3ccccc3)cc2)C1 (centres undefined),?,-,?,?,18µM,20µM,20µM,?,16µM
COc1ccc([S+](=O)([O-])N2CCC3(CC2)OCCN(c2ccc(F)cc2)C3=O)cc1,?,-,-,?,?,31µM,?,-,31µM
COc1ccc(S(=O)(=O)NC[C@H]2COCc3nc4c(C)cccc4n32)cc1,?,-,-,?,25µM,18µM,22µM,-,14µM
COC(=O)CNC(=O)C1CCCN(Cc2cccc(-c3ccccc3OC)c2)C1 (centres undefined),-,.,-,?,.,.,.,.,.
O=C(Cc1c[nH]c2ncc(-c3ccsc3)cc12)NCc1cccnc1,?,-,-,?,-,.,.,.,.
Cc1nn(-c2ccc(F)cc2)c(Oc2ccc(F)cc2F)c1CCC(=O)NCC1CC1,?,-,-,?,?,?,?,-,?
O=C(CNC(=O)c1cccc(-c2ccsc2)c1)NCc1ccc(F)cc1F,?,.,-,-,.,.,.,.,.
CCOC(=O)N1c2ccc(C(F)(F)F)cc2C(N(Cc2cc(C(F)(F)F)cc(C(F)(F)F)c2)C(=O)OC)CC1CC (centres undefined),.,.,-,.,.,.,.,.,.
CN(C)CCNC(=O)c1nc2nc(-c3ccccc3)c(-c3cccnc3)cc2n1C,?,-,-,?,-,.,.,.,.
CC(C)N1CC2(CCN(C(=O)C3CC3)CC2)C1c1ccccc1 (centres undefined),-,.,-,-,.,.,.,.,.
CCOc1ccccc1C(=O)N1CCC(n2cc(-c3nc(-c4ccccc4)no3)nn2)CC1,40µM,-,-,?,?,24µM,?,-,?
COc1ccc(CN2C=C(C(=O)OCc3noc(-c4cccc(OC)c4)n3)C(C)=NS2(=O)=O)cc1,?,-,-,?,?,?,-,-,?
C(=C\c1ccccc1)/CN1CCN(Cc2nc(COc3ccccc3)no2)CC1,?,-,-,?,-,?,-,-,?
NC(=O)Cc1c[nH]c2ncc(-c3ccc(Oc4ccccc4)cc3)cc12,35µM,-,-,22µM,7.9µM,7.9µM,11µM,-,7.9µM
COc1ncccc1-c1cnc2[nH]cc(CC(=O)Nc3cccc(Cl)c3)c2c1,32µM,-,-,?,?,40µM,?,-,44µM
COc1ccc(-n2c(=O)c(C(=O)NC3CCCC3)nc3cccnc32)cc1,-,.,-,-,.,.,.,.,.
Cc1nc2ccccn2c1C(=O)NC(C)c1cnn(-c2ccccn2)c1C (centres undefined),?,-,-,?,4.5µM,6.1µM,9.7µM,-,4.8µM
CC(C)Cc1cn(CC2CCCN(C(=O)c3n[nH]c4c3CCCC4)C2)nn1 (centres undefined),?,-,-,?,14µM,19µM,17µM,?,15µM
CCN(Cc1ccccc1)C(=O)CCC1CCN(S(=O)(=O)c2ccccc2)CC1,?,-,-,28µM,-,?,-,-,-
CS(=O)(=O)N1CCc2ccc(C(=O)Nc3ccc(Oc4ccccc4)cc3)cc21,?,-,-,-,1.6µM,2.7µM,3.4µM,-,2.4µM
Cc1ccc([S+](=O)([O-])N2CCC(C(=O)N3CCC(c4nc5ccncc5[nH]4)C3)CC2)cc1 (centres undefined),-,.,-,-,.,.,.,.,.
COc1ccc(CN2C[C@H]3CN(Cc4ccc([N+](=O)[O-])cc4)CCN3C2=O)cc1,?,-,-,?,22µM,16µM,18µM,-,16µM
Cc1ccccc1-c1cnc2[nH]cc(CC(=O)NCc3ccccc3)c2c1,?,-,-,-,13µM,25µM,25µM,-,14µM
SMILES,HEK cytotox,FLuc inh,GPT2 inh,3T3 cytotox,hNpr1 antagonist,Npr1 antag conf,Npr2 selectivity,FLuc inh counter,GloSensor cGMP
COC(=O)NC1CCN(C(=O)c2ccc(-c3cncnc3)cc2)CC1,-,.,-,-,.,.,.,.,.
COc1cccc(N2C(=O)OCC23CCN(Cc2c[nH]c4ccccc24)C3)c1 (centres undefined),?,-,-,-,-,.,.,.,.
COc1ccc(CN2CCC3(Cc4ccccc4NC3=O)C2)cc1 (centres undefined),?,-,-,?,-,.,.,.,.
COc1ccc(C2=NOC3(CCCN(C(=O)Cc4ccccc4)C3)C2)cc1 (centres undefined),-,.,-,-,.,.,.,.,.
O=C(Nc1ccc(F)cc1)c1ccc2cc[nH]c2n1,?,.,-,?,.,25µM,31µM,0.89µM,25µM
CC(C)c1ccc(CN2CCC3(CC2)OCCN(c2ccc(F)cc2)C3=O)cc1,?,-,-,?,22µM,35µM,31µM,-,35µM
CCN(Cc1noc(C2CCC2)n1)C(=O)C(C)Oc1ccc2ccccc2c1 (centres undefined),35µM,-,-,-,11µM,19µM,22µM,-,14µM
CCCOc1ccccc1C(=O)N1CCc2onc(-c3ccccc3)c2C1,?,-,-,?,?,?,?,-,-
COc1ccc(CN2CC3(CCN(C(=O)Nc4cccc(C(F)(F)F)c4)CC3)C2=O)cc1,?,-,-,?,16µM,?,?,-,?
CCOc1cccc(CNC(=O)C2CCN(c3cc(C(F)(F)F)ncn3)CC2)c1,?,-,-,?,?,.,.,.,.
Cc1nc(C)c(CC(=O)N2CCCC(C)(Cc3ccc4c(c3)OCO4)C2)s1 (centres undefined),28µM,-,-,-,14µM,19µM,22µM,-,17µM
CC(C)(Oc1nn(Cc2cccc(Cl)c2)c2ccccc12)C(=O)NCCc1cnc[nH]1,?,-,-,?,22µM,28µM,25µM,-,25µM
CC1(C)CN(C(=O)COc2ccccc2)CC(=O)N(Cc2ccccc2)C1,-,.,.,?,.,.,.,.,.
O=C(N1CCCC(c2nnnn2-c2ccccc2)C1)C1(c2ccccc2)CC1 (centres undefined),-,.,-,?,.,.,.,.,.
COc1ccc(C)cc1NC(=O)Cn1c(N(C)Cc2ccccc2)nc(C)cc1=O,?,-,-,-,13µM,24µM,24µM,-,31µM
Cc1cccc(C(=O)N2CC(N(C)Cc3cccnc3)C2)c1,-,-,?,-,-,.,.,.,.

# Screens as filed in PubChem.
